Our source for the composite z-score and z-score values is PubChem BioAssay.

In assay [1] the test system is Wnt5a (protein binding on small-molecule microarray). The assay is described as follows: small molecules binding Wnt5a protein – biophysical, small-molecule microarray, 635/667 nm fluorescence, primary screen (AID 1142).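 Further: fluorescence read at 667 nm with signal to noise per printed feature.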 The conditions noted are these: 635 nm fluorescence, higher = more signal.
The nature of assay [2]: ATP-based viability of Huh7 replicon cells – cell-based, CellTiter-Glo luminescence, basal, 48 h, cytotoxicity control for HCV replication inhibitor project, primary screen (AID 1143).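 Further: Huh7 hepatoma cells carrying a hepatitis C replication reporter with no stimulus; test concentration not given here.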 The conditions noted are these: higher = more signal, called active from +8 up or from −8 down. In general terms: Replicon systems follow genome replication, usually without infectious particles.

Assay [3] is described as follows: Pseudomonas biofilm growth suppression – PAO1 strain, BacTiter-Glo luminescence, LB-PBS, primary screen (AID 1144). Particulars: P. aeruginosa PAO1 biofilm, 12 h, higher = more signal.
Assay [4] is described as follows: basal CRE-LacZ reporter activity in PC12 – cell-based, unstimulated, primary screen (AID 1145). Particulars: no forskolin, luminescence, 4.5 h, higher = more signal, called active from +8 up or from −8 down.
Assay [5] in a line: forskolin-driven CRE-LacZ activity in PC12 – cell-based, CRE-LacZ reporter, forskolin-stimulated, primary screen (AID 1146).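 Further: PC12 cells with 6xCRE LacZ reporter stimulated by forskolin 10 µM; beta-galactosidase reporter signal reflecting CREB driven transcription.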 The conditions noted are these: luminescence, 4.5 h, higher = more signal, called active from +8 up or from −8 down.
The target in assay [6] is Streptavidin (Streptomyces avidinii) (UniProt P22629). The assay is described as follows: compounds binding control protein streptavidin – biophysical, small-molecule microarray, 635/667 nm fluorescence, artefact control for SMM compound annotation, primary screen (AID 1147).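 Further: signal reflects streptavidin binding to arrayed compounds as a control protein.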 Particulars: higher = more signal.
Assay [7] in a line: probe aInhba binding on compound microarray – biochemical, small-molecule microarray, 635/667 nm fluorescence, primary screen (AID 1148).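 Further: score merges 667nm spot fluorescence with signal-to-noise for antibody binding to printed compounds.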 The conditions noted are these: higher = more signal.
The target of assay [8] is Torsin-1A (Homo sapiens) (UniProt O14656). In words: TOR1A wild-type binding on microarray – cell lysate, small-molecule microarray, lysate, 635/667 nm, primary screen (AID 1149). The conditions noted are these: COS7 hTOR1A-WT lysate, 635 nm fluorescence, higher = more signal.
Assay [9] has the same target. In words: torsin A mutant lysate binding on microarrays – cell lysate, small-molecule microarray, COS7 lysate, 635/667 nm fluorescence, primary screen (AID 1150).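 Further: score pools 667 nm emission and signal to noise measuring lysate protein binding.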 The conditions noted are these: COS7 hTOR1A mutant lysate, 635 nm fluorescence, higher = more signal.
Assay [10] relates to Sonic hedgehog protein (Shh). In words: Sonic hedgehog microarray binding compounds – biochemical, small-molecule microarray, 635/667 nm fluorescence, primary screen (AID 1151).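 Further: Shh protein binding to compounds spotted on small-molecule microarray slides; score combines spot fluorescence intensity with signal-to-noise across triplicate slides.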 The conditions noted are these: 635 nm fluorescence, higher = more signal.

Activity calls are given as the source filed them. Unless noted, how the calls were made is not given here.

Chain of Streptavidin (Streptomyces avidinii) (P22629 whole entry, looked up): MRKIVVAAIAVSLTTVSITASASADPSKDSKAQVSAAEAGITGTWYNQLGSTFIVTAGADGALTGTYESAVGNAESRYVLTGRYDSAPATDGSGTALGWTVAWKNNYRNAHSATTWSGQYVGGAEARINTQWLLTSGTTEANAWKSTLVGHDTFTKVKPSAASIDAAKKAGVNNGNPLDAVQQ
Chain of Torsin-1A (Homo sapiens) (O14656 whole entry, looked up): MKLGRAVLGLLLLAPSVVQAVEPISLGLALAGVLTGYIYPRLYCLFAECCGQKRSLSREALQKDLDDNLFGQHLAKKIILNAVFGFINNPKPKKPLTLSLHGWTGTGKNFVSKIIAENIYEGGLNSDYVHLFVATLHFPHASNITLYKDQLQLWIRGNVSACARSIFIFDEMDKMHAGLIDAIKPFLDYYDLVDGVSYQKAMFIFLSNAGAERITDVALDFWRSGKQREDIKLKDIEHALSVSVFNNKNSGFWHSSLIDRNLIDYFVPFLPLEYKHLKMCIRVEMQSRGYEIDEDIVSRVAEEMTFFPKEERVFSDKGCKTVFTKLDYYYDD

In the case of `CCOC(=O)CCN1C(=O)[C@H]2[C@H]3[C@H](O)[C@H](O)CC(=NOCC(C)C)[C@H]3CC[C@H]2C1=O`, the composite z-score in assay [1] was 0.0106; in [6], -0.0341; in assay [7], -0.159; in the assay with Torsin-1A (Homo sapiens) [8], 0.47; with Torsin-1A (Homo sapiens) [9], -0.5; in assay [10] it was -0.249. Besides, the z-score in [2] was 0.0793 (inactive); in assay [3] it was 0.256 (inactive); in assay [4] it was -0.0187 (inactive); in assay [5] it was 0.357 (inactive).
For `COC(=O)[C@H](C)NC(=O)CCC1CC(OC(=O)NCc2ccc3c(c2)OCO3)CC2(CCCC(COC(=O)NCCc3ccccc3OC)O2)O1` (stereo not given in full), the composite z-score in assay [1] was -0.0418; in assay [6], -0.0673; in assay [7], -0.154; in the assay with Torsin-1A (Homo sapiens) [8], 0.465; with Torsin-1A (Homo sapiens) [9] it was 0.182; in [10], -0.004. The z-score in [2] is -0.643 (inactive); in [3] it was 0.301 (inactive); in assay [4], 0.0167 (inactive); in assay [5], 0.711 (inactive).
Consider `CC1O[C@H]2C3=C(C(=O)[C@@H]4O[C@@H]4[C@H]3O)[C@@H]1C1[C@@H](C)OC=C3[C@H](O)C4O[C@@H]4C(=NOCc4ccccc4)[C@]312` (stereo not given in full), for which the composite z-score in [1] is 0.161; in assay [6] it was -0.438; in [7], -0.0963; with Torsin-1A (Homo sapiens) [8] it was 1.66; with Torsin-1A (Homo sapiens) [9] it was -0.073; in [10], 0.242. Also, the z-score was -3.64 (inactive) in assay [2], 0.933 (inactive) in [3], 2.18 (inactive) in assay [4] and 6.5 (inactive) in assay [5].
With `C=Cc1ccc([C@H]2N[C@H](C(=O)O)CC[C@@H]2C)cc1`, the composite z-score in assay [1] was -0.0905; in assay [6], -0.536; in assay [7], -0.0714; in the assay with Torsin-1A (Homo sapiens) [8] it was -0.188; with Torsin-1A (Homo sapiens) [9], 0.307; in assay [10], 0.36. In addition, the z-score was 0.369 (inactive) in assay [2], 0.53 (inactive) in assay [3], -0.346 (inactive) in assay [4] and 0.179 (inactive) in assay [5].
Regarding `CCCCc1nc2c(c3c1C[C@H](C)OC3)CN(CCOc1ccccc1)CC2`, the composite z-score in [1] was 0.0426; in assay [6], 0.501; in assay [7] it was -0.1; with Torsin-1A (Homo sapiens) [8], 0.599; in the assay with Torsin-1A (Homo sapiens) [9] it was -0.0271; in assay [10] it was 1.32. Also, the z-score was -1.65 (inactive) in [2], -2.34 (inactive) in [3], 7.15 (inactive) in assay [4] and -1.03 (inactive) in assay [5].
Turning to `O=C1C2=CC[C@H]3C(=O)N(c4cccc(Oc5ccccc5)c4)C(=O)[C@H]3[C@H]2[C@H](O)[C@@H]2O[C@H]12`, the composite z-score in assay [1] was 0.0049; in assay [6], 0.284; in assay [7], -0.239; with Torsin-1A (Homo sapiens) [8], 0.181; with Torsin-1A (Homo sapiens) [9], -0.111; in assay [10], 0.264. Also, the z-score in assay [2] was -6.01 (inactive); in assay [3], 0.478 (inactive); in [4], 0.699 (inactive); in assay [5], 19.7 (active).
For the compound `Cn1c(=O)n2n(c1=O)[C@H]1[C@H](O)[C@@H]3O[C@@H]3C(=NOCc3ccccc3)[C@H]1CC2`, the composite z-score in assay [1] is -0.279; in [6], -0.178; in assay [7] it was -0.183; with Torsin-1A (Homo sapiens) [8], -0.223; with Torsin-1A (Homo sapiens) [9], 0.0523; in [10] it was 0.378. Besides, the z-score is 0.637 (inactive) in assay [2], -0.53 (inactive) in assay [3], -0.0211 (inactive) in [4] and 0.383 (inactive) in [5].
Consider `CCOC(=O)[C@H](CC(C)C)NC(=O)CCC1CC(OC(=O)NCCc2ccc(F)cc2)CC2(CCCC(COC(=O)NCCC(C)C)O2)O1` (stereo not given in full), for which the composite z-score in [1] was -0.0436; in assay [6], 2.06; in [7], -0.0963; with Torsin-1A (Homo sapiens) [8] it was -0.239; in the assay with Torsin-1A (Homo sapiens) [9] it was 0.204; in assay [10], 0.318. The z-score was -0.439 (inactive) in assay [2], 0.288 (inactive) in assay [3], 0.91 (inactive) in [4] and -0.457 (inactive) in assay [5].
With `CCc1cc2c(nc1CC)CCN(CCC(C)=NOC[C@H]1O[C@H](c3ccccc3)C=C[C@@H]1Oc1ccc(OC)cc1)C2`, the composite z-score is -0.363 in assay [1]; 2.21 in assay [6]; -0.0093 in [7]; 0.15 in the assay with Torsin-1A (Homo sapiens) [8]; 0.274 in the assay with Torsin-1A (Homo sapiens) [9]; 0.839 in assay [10]. Further, the z-score is -4.11 (inactive) in assay [2], -1.57 (inactive) in [3], 5.73 (inactive) in assay [4] and 0.28 (inactive) in assay [5].
Take `COc1ccc(O[C@@H]2[C@H](O)CO[C@@H]2C=Cc2ccccc2)cc1`: the composite z-score in assay [1] was 0.059; in assay [6] it was -0.0696; in assay [7], -0.128; in the assay with Torsin-1A (Homo sapiens) [8], -0.071; with Torsin-1A (Homo sapiens) [9] it was 0.55; in assay [10] it was 0.503. For the same compound, the z-score in [2] was -2.79 (inactive); in assay [3], -0.828 (inactive); in assay [4], -0.613 (inactive); in assay [5], -0.736 (inactive).
Regarding `C#CCCCON=C1C[C@@H](O)[C@@H](O)[C@@H]2[C@@H]3C(=O)N(CC)C(=O)[C@@H]3CC[C@@H]12`, the composite z-score in assay [1] was -0.0855; in assay [6], -0.0757; in assay [7], -0.181; in the assay with Torsin-1A (Homo sapiens) [8], 0.787; with Torsin-1A (Homo sapiens) [9], 0.555; in assay [10], 1.2. For the same compound, the z-score is 0.0213 (inactive) in assay [2], -0.327 (inactive) in [3], -0.116 (inactive) in assay [4] and -0.14 (inactive) in assay [5].
In the case of `CCOC(=O)NN=C1C[C@@H](O)[C@@H](O)[C@@H]2[C@@H]3C(=O)N([C@@H](C)c4ccccc4)C(=O)[C@@H]3CC[C@H]12`, the composite z-score in assay [1] is 0.0373; in [6], -0.0822; in assay [7], -0.0131; with Torsin-1A (Homo sapiens) [8], 0.834; with Torsin-1A (Homo sapiens) [9] it was 0.522; in assay [10] it was 0.127. The z-score in [2] was -0.339 (inactive); in assay [3], 0.627 (inactive); in assay [4], -0.115 (inactive); in assay [5], -0.174 (inactive).
For the compound `CCOC(=O)[C@H](Cc1ccccc1)NC(=O)CCC1CC(OC(=O)NCc2cccc3ccccc23)CC2(CCCC(COC(=O)NCC(c3ccccc3)c3ccccc3)O2)O1` (stereo not given in full), the composite z-score is 0.177 in assay [1]; 0.164 in [6]; -0.154 in [7]; 0.45 with Torsin-1A (Homo sapiens) [8]; 0.0748 with Torsin-1A (Homo sapiens) [9]; 0.613 in [10]. Moreover, the z-score was -1.43 (inactive) in assay [2], -0.873 (inactive) in assay [3], 0.286 (inactive) in [4] and 0.155 (inactive) in assay [5].
`COc1ccc(C#C[C@@H]2C=C[C@H](OC(C)=O)[C@@H](COC(C)=O)O2)cc1`: the composite z-score in assay [1] amounted to 0.392; in [6] it was 0.271; in [7], 0.0442; with Torsin-1A (Homo sapiens) [8] it was 0.244; with Torsin-1A (Homo sapiens) [9], 0.267; in [10], 0.882. For the same compound, the z-score was -3.46 (inactive) in [2], 0.132 (inactive) in [3], 0.291 (inactive) in assay [4] and 1.08 (inactive) in assay [5].
